The nature of assay [1]: ATG_E_Box_CIS: Attagene CIS-FACTORIAL HepG2 Assay for human Enhancer Box (E-box) (AID 2282936). The conditions noted are these: HepG2 E-box cis-reporter transcription, actives raise or lower the signal. The procedure, abridged: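 DMSO served as negative control and baseline for bidirectional fitting. Human hepatoma HepG2 cells, transiently transfected with cis-reporter constructs, were dosed 24 h; reporter mRNA read by RT-PCR and capillary electrophoresis.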

The nature of assay [2]: ATG_M_61_CIS: Attagene CIS-FACTORIAL HepG2 Assay for M61 Transcription Factor (Internal Marker) (AID 2282937). Conditions: HepG2 Attagene CIS-FACTORIAL M61 internal marker reporter; actives raise or lower the signal. An outline of the steps: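 Endogenous transcription factor activity in HepG2 is read through transiently transfected cis-element reporter units. After 24 h dosing, RNA undergoes reverse transcription, PCR and primer extension with 6-FAM before capillary electrophoresis; DMSO-referenced bidirectional fit.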

The nature of assay [3]: ATG_EGR_CIS: Attagene CIS-FACTORIAL HepG2 Assay for human Early Growth Response 1 (EGR1) (AID 2282938). Conditions: HepG2 Attagene CIS-FACTORIAL EGR reporter mRNA; actives raise or lower the signal. An outline of the steps:
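Activity is taken as induction or loss of reporter mRNA versus DMSO, fitted bidirectionally. Transcripts from cis-regulated reporter units in transiently transfected HepG2 were measured after 24 h by RT-PCR with capillary electrophoresis.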

The nature of assay [4]: ATG_M_19_CIS: Attagene CIS-FACTORIAL HepG2 Assay for M19 Transcription Factor (Internal Marker) (AID 2282939). Conditions: HepG2 Attagene CIS-FACTORIAL M19 internal marker reporter; actives raise or lower the signal. The procedure, abridged:
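Chemical-treated HepG2 (24 h) with MRTU constructs; reporter transcripts detected by fluorescent RT-PCR fragment analysis on capillary electrophoresis. Internal background marker, DMSO as baseline.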

Assay [5] is described as follows: ATG_Ets_CIS: Attagene CIS-FACTORIAL HepG2 Assay for human Erythroblast Transformation Specific (ETS) (AID 2282941). Conditions: HepG2 ETS cis-reporter transcription, actives raise or lower the signal. The procedure, abridged:
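Human HepG2 hepatoma cells were transiently transfected with promoter-driven reporter constructs and treated for 24 hours. Reporter transcripts were quantified by RT-PCR with fluorescent primer extension; bidirectional curve fitting used DMSO as reference.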

Assay [6] deals with Hepatocyte nuclear factor 3-beta (Homo sapiens) (UniProt Q9Y261). As to the kind of experiment: ATG_FoxA2_CIS: Attagene CIS-FACTORIAL HepG2 Assay for human Forkhead box A2 (FOXA2) (AID 2282942). Conditions: HepG2 cis-reporter transcription factor activity, 24 h; actives raise or lower the signal. The procedure, abridged: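 Reporter transcript induction is measured by fluorescence after capillary electrophoresis of RT-PCR products from HepG2 cells exposed 24 h. Cis-regulated reporter units report endogenous factor activity; curves fitted both directions against DMSO.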

The nature of assay [7]: ATG_GATA_CIS: Attagene CIS-FACTORIAL HepG2 Assay for human GATA Binding Protein (AID 2282944). The conditions noted are these: HepG2 GATA cis-element reporter, Attagene multiplex mRNA; actives raise or lower the signal. The procedure, abridged:
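Transfected cis-reporter HepG2 cells were treated with chemicals for 24 hours. Total RNA was then converted to cDNA, amplified with reporter-specific primers and analysed by fluorescent capillary electrophoresis, using DMSO-treated wells as baseline.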

A short description of assay [8]: ATG_GLI_CIS: Attagene CIS-FACTORIAL HepG2 Assay for human Zinc Finger Protein GLI1 (AID 2282945). The conditions noted are these: HepG2, Attagene cis-factorial reporter mRNA, GLI element; actives raise or lower the signal. The procedure, abridged:
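Bidirectional curve fits relative to DMSO, using reporter mRNA levels from RT-PCR plus capillary electrophoresis. Cells were HepG2 transiently carrying cis-regulated reporter constructs, harvested 24 h after dosing.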

The target in assay [9] is Bile acid receptor (Homo sapiens) (UniProt Q96RI1). The experiment in a line: ATG_IR1_CIS: Attagene CIS-FACTORIAL HepG2 Assay for human Nuclear Receptor Subfamily 1 Group H Member 4 (NR1H4), IR1 submotif (AID 2282946). Conditions: IR1 reporter transcription, actives raise or lower the signal. An outline of the steps:
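Cells (human HepG2) carry transiently transfected cis-promoter reporter transcription units. Compounds are incubated 24 h, total RNA is reverse-transcribed and amplified, and labelled fragments are resolved by capillary electrophoresis. Curves use DMSO as baseline.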

A short description of assay [10]: ATG_GRE_CIS: Attagene CIS-FACTORIAL HepG2 Assay for human Glucocorticoid Response Elements (GRE) (AID 2282947). The conditions noted are these: HepG2 GRE cis-reporter, Attagene multiplex mRNA; actives raise or lower the signal. An outline of the steps:
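Assay uses human hepatoma HepG2 cells transfected with cis-promoter reporter units, exposed 24 h. mRNA from reporters detected by RT-PCR plus capillary electrophoresis; DMSO serves as negative control and baseline.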

Assay [11] is described as follows: ATG_ISRE_CIS: Attagene CIS-FACTORIAL HepG2 Assay for human Interferon Regulatory Factor 1 (IRF1) binding to an Interferon-Stimulated Response Element (ISRE) (AID 2282948). Conditions: HepG2 ISRE cis-reporter (Attagene), mRNA transcription readout; actives raise or lower the signal. The procedure, abridged:
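Cell-based cis-reporter assay; HepG2; 24 h exposure; reporter mRNA by RT-PCR plus capillary electrophoresis fluorescence; activity in either direction scored relative to DMSO.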

The nature of assay [12]: ATG_M_32_CIS: Attagene CIS-FACTORIAL HepG2 Assay for M32 Transcription Factor (Internal Marker) (AID 2282949).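 Note: background control marker of the multiplexed CIS panel rather than a real target.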 Conditions: HepG2 Attagene cis-factorial M32 reporter, mRNA; actives raise or lower the signal. An outline of the steps:
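Internal background marker read-out: RT-PCR/capillary electrophoresis fluorescence of reporter transcripts from transiently transfected HepG2 cells after 24 h chemical exposure. Activity fitted bidirectionally relative to DMSO negative control.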

Assay [13] in a line: ATG_M_06_CIS: Attagene CIS-FACTORIAL HepG2 Assay for M06 Transcription Factor (Internal Marker) (AID 2282950). Conditions: HepG2 Attagene CIS-FACTORIAL M06 internal marker reporter; actives raise or lower the signal. An outline of the steps:
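Cells (HepG2, transiently carrying cis-driven reporter units) receive chemical for 24 h before RNA isolation. Reporter cDNA is PCR-amplified, FAM-labelled by primer extension, HpaI-digested and sized on a capillary analyser.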

Assay [14] has as its target Hypoxia-inducible factor 1-alpha (Homo sapiens) (UniProt Q16665). As to the kind of experiment: ATG_HIF1a_CIS: Attagene CIS-FACTORIAL HepG2 Assay for human Hypoxia Inducible Factor 1 (HIF1A) (AID 2282951). Conditions: HepG2 Attagene cis-factorial HIF1a reporter transcription; actives raise or lower the signal. The procedure, abridged:
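Fluorescence intensity of capillary-separated, 6-FAM-labelled reporter amplicons gives mRNA induction in HepG2 cells carrying transfected cis-promoter reporter units; cells exposed 24 h, responses fitted up or down from DMSO.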

Assay [15] addresses Hepatocyte nuclear factor 6 (Homo sapiens) (UniProt Q9UBC0). As to the kind of experiment: ATG_HNF6_CIS: Attagene CIS-FACTORIAL HepG2 Assay for human Hepatocyte Nuclear Factor 6 (HNF6) (AID 2282952). Conditions: HepG2 Attagene cis-factorial HNF6 reporter transcription; actives raise or lower the signal. An outline of the steps:
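Reporter mRNA induction or loss in HepG2 after 24 h exposure; transient cis-MRTU transfection; fragments quantified by capillary electrophoresis; bidirectional analysis, DMSO as negative control.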

Assay [16] has as its target Heat shock factor protein 1 (Homo sapiens) (UniProt Q00613). As to the kind of experiment: ATG_HSE_CIS: Attagene CIS-FACTORIAL HepG2 Assay for human Heat Shock Transcription Factor 1 (HSE) (AID 2282953). The conditions noted are these: HepG2 HSE cis-reporter, Attagene RNA transcription; actives raise or lower the signal. An outline of the steps: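 Liver-derived HepG2 cells carry transiently introduced multiple reporter units governed by cis promoters. Reporter RNA measured 24 h post-dose through reverse transcription, PCR amplification, fluorescent labelling and capillary electrophoresis, normalised to DMSO.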

Assay [17] in a line: ATG_MRE_CIS: Attagene CIS-FACTORIAL HepG2 Assay for human Metal Responsive Element (MRE) (AID 2282954). Conditions: HepG2 MRE cis-reporter transcription, Attagene multiplex; actives raise or lower the signal. The procedure, abridged:
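After a 24 h chemical exposure, transiently transfected HepG2 cells yield RNA whose reporter sequences are amplified, FAM-labelled and sized by capillary electrophoresis. Curves are fitted bidirectionally relative to DMSO.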

The nature of assay [18]: ATG_PBREM_CIS: Attagene CIS-FACTORIAL HepG2 Assay for human Phenobarbital-responsive Enhancer Module (PBREM) (AID 2282955). Conditions: HepG2 PBREM cis-reporter, Attagene multiplexed transcription; actives raise or lower the signal. An outline of the steps:
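Cells were transfected with cis-element reporter units and treated for 24 h, after which RNA was extracted and reporter transcripts measured by RT-PCR and capillary electrophoresis.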

Assay [19] in a line: ATG_FoxO_CIS: Attagene CIS-FACTORIAL HepG2 Assay for human Forkhead box O (FoxO) (AID 2282943). Conditions: HepG2 Attagene cis-reporter, FoxO element, mRNA; actives raise or lower the signal. An outline of the steps: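 HepG2, transient MRTU transfection (cis element, endogenous TFs). Dose 24 h. TriZol RNA → oligo(dT) RT → PCR → 6-FAM primer extension → HpaI cut → CE. Gain/loss vs DMSO.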

Assay [20] can be described thus: ATG_ERE_CIS: Attagene CIS-FACTORIAL HepG2 Assay for Estrogen Response Element (ERE) (AID 2282940). The conditions noted are these: HepG2 ERE cis-reporter, Attagene RNA transcript; actives raise or lower the signal. The procedure, abridged:
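Human liver cells (HepG2) bearing transiently transfected, promoter-regulated reporter units were exposed 24 h. Reporter mRNA induction was detected by capillary electrophoresis of labelled RT-PCR products and fitted bidirectionally to DMSO.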

The AC50 is the concentration giving half of the maximal activity seen.

Where “and” joins values, the source holds several entries; their conditions need not be identical. Identical values can stand only once. More than one record can exist for a structure, and the calls need not agree. Calls of active or inactive are those of the source. Rule for the calls: active = hit-call score of the fitted dose curve at least 0.9, where 1 is the maximum; inactive = score below 0.9.

Sequence of Hepatocyte nuclear factor 3-beta (Homo sapiens) (Q9Y261 whole entry, looked up): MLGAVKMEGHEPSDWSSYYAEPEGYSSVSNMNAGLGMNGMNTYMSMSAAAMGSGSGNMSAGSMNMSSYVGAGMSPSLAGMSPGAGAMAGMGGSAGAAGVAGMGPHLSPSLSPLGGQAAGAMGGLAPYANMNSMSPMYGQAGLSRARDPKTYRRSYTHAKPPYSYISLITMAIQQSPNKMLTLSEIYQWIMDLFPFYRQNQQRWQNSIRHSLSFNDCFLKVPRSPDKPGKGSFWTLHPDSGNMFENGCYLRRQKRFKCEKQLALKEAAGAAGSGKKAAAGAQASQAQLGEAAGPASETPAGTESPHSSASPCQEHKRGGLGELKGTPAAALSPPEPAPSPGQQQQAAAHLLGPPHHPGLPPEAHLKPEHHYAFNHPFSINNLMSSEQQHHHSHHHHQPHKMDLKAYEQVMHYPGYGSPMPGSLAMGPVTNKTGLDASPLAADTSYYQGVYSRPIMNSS
Sequence of Heat shock factor protein 1 (Homo sapiens) (Q00613 whole entry, looked up): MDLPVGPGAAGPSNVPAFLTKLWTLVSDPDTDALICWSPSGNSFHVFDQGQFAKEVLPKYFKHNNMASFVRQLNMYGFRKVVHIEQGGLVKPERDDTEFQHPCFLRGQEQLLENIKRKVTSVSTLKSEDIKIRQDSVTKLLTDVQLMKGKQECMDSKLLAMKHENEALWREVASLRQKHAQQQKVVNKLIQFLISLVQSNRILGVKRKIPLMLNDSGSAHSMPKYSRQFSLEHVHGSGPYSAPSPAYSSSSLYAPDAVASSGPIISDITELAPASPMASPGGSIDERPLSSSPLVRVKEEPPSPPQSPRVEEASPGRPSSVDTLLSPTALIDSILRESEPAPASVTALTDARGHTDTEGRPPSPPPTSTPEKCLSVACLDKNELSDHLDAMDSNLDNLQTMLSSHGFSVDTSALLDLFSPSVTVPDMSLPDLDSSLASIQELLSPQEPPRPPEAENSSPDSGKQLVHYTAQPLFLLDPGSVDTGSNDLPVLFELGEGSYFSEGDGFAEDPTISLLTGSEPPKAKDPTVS
Sequence of Hepatocyte nuclear factor 6 (Homo sapiens) (Q9UBC0 whole entry, looked up, the tested form may be a part): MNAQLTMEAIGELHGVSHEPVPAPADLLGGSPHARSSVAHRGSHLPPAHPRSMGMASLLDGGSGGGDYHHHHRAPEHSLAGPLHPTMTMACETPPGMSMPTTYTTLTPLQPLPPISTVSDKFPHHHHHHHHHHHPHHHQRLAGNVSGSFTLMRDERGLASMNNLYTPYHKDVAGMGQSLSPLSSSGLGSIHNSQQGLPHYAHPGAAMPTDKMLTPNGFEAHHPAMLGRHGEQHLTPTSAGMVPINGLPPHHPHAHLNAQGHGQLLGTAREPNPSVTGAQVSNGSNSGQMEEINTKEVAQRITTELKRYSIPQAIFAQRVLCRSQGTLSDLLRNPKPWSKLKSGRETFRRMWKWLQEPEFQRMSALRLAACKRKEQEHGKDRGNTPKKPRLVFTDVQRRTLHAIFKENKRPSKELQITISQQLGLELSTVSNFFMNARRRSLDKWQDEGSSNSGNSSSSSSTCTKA
Sequence of Bile acid receptor (Homo sapiens) (Q96RI1 whole entry, looked up, the tested form may be a part): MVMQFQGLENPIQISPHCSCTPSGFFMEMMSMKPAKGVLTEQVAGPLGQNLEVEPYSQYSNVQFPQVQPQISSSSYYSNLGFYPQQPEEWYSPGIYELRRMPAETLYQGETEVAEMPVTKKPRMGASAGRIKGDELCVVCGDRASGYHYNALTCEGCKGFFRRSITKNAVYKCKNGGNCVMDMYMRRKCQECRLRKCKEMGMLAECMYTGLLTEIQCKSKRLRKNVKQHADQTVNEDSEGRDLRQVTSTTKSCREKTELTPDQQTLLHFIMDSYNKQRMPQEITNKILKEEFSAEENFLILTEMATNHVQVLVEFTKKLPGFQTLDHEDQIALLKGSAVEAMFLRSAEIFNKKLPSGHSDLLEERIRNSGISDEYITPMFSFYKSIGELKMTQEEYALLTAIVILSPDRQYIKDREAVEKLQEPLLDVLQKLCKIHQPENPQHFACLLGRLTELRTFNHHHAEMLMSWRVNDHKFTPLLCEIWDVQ
Sequence of Hypoxia-inducible factor 1-alpha (Homo sapiens) (Q16665 whole entry, looked up): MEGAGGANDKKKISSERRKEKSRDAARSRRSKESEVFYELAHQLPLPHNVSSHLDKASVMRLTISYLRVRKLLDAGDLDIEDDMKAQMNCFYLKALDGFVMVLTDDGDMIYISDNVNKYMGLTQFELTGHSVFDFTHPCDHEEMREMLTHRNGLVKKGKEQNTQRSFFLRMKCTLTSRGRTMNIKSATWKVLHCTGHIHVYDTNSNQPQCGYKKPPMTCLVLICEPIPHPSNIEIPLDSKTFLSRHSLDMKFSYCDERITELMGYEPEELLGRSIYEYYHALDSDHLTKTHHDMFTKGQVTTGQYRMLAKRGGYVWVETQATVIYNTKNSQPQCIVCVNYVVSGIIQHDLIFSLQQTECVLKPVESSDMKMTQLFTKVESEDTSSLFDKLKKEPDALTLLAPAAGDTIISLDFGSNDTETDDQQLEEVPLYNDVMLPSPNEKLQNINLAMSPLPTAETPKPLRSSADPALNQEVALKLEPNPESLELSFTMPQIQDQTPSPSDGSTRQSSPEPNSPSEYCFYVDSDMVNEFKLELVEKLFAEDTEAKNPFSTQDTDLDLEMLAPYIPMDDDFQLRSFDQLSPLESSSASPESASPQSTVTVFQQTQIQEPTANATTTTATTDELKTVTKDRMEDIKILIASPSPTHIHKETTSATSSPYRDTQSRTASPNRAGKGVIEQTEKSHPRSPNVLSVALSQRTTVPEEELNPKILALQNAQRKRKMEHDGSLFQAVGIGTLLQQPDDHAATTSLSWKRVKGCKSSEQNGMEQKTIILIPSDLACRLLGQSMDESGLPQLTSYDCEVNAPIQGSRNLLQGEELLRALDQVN

On to `CC(C)(c1cc(Br)c(O)c(Br)c1)c1cc(Br)c(O)c(Br)c1`, for which the outcome in [1], in [2], in assay [4], in [5], in [6] and in [7] was inactive. The result in assay [9], in assay [10], in assay [11], in assay [12], in assay [13] and in assay [14] was inactive. For the same molecule, the call in [15] and in assay [18] was inactive. The AC50 was 47.1 µM (active) and 37.6 µM (active) in assay [3]; 58.1 µM (active) in [7]; 49.8 µM (active) and 50.8 µM (active) in assay [8]; 16.3 µM (active) in assay [9]; 44.8 µM (active) in assay [11]; 47.1 µM (active) in [14]. Besides, the AC50 is 49.8 µM (active) and 49.3 µM (active) in assay [16]; 46.7 µM (active) and 48.6 µM (active) in [17].
On to `CCCCOC(=O)c1ccc(O)cc1`, for which the AC50 is 138 µM (active) in assay [1]; 97.1 µM (active) in [3]; 157 µM (active) in [5]; 164 µM (active) in assay [7]; 125 µM (active) in assay [8]; 148 µM (active) and 151 µM (active) in assay [11]. Moreover, the AC50 is 148 µM (active) in assay [16]; 143 µM (active) and 129 µM (active) in assay [17]; 58.9 µM (active) in assay [18]. For the same molecule, the outcome in [1], in [2], in assay [3], in assay [5], in assay [6] and in assay [19] was inactive. For the same molecule, the molecule was classed as inactive in assay [7], in assay [8], in assay [9], in [10], in [11] and in [12]. For the same molecule, the molecule was called inactive in assay [13], in assay [15], in [16], in assay [17] and in [18].
Consider `c1ccc(C[n+]2cccc3ccccc32)cc1`, for which the result in assay [1], in assay [2], in assay [3], in assay [4], in [5] and in assay [6] was inactive. Further, the molecule was called inactive in assay [19], in assay [7], in assay [8], in [9], in assay [10] and in assay [11]. Also, the call in assay [12], in assay [13], in [14], in [15], in [16] and in [17] was inactive. For the same molecule, the outcome in assay [18] was inactive. Further, the AC50 in [20] was 74.1 µM (active).

The values are drawn from PubChem BioAssay (EPA / NIEHS).
